Screening results as filed in PubChem.
Most compounds without a hit are left out; they make up all but 2.1% or so of the library.
CHT PAM = allosterically activates the human high affinity choline transporter. CHT-expressing cells, membrane potential dye, choline EC20; stronger effect = higher value; LV-AA mutant CHT in HEK293 cells. 310,000 tested, 0.49% active. B-score at 10 µM. Q9GZV3;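 active means initial fluorescence not abnormally high and integrated response B-score, plate-corrected, over 3 SD above library mean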
EP2 modulator = modulates human prostaglandin E2 receptor EP2 signaling; AID 940; EP2-expressing cells, cAMP HTRF FRET, PGE2 co-stimulation; P43116; induction, % at 25 µM; 260,000 tested, 0.83% active;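 active means compounds whose cAMP rise, as percent of the full-agonist control response, exceeds 60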;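 further: rat C6 glioma line stably carrying human EP2 under a CMV promoter; the protocol text gives 20 µM as final concentration; 100% = response of wells given 1 µM PGE2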
Target sequence (P43116 whole entry, looked up): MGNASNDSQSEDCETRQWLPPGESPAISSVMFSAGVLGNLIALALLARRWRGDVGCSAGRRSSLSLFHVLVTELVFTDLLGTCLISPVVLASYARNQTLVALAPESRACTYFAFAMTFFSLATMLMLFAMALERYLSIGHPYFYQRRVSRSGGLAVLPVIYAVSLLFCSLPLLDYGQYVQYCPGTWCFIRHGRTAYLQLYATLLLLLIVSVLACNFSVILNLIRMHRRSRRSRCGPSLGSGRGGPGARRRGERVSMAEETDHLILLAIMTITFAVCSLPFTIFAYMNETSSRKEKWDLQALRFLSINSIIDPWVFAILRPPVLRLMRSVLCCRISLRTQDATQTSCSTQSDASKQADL
CHT block = human CHT choline transport inhibition. Q9GZV3. CHT-expressing cells, membrane potential dye, choline response; stronger effect = lower value. B-score at 10 µM. 310,000 tested, 0.86% active;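 active means B-score over 3 SD under the library average, and starting fluorescence ratio not unusually high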;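 further: choline stimulus applied at its EC90 after an EC20 pre-addition; B-score computed on integrated fluorescence ratio after choline addition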
EP2 antag = blocks the human prostaglandin E2 receptor EP2. C6 glioma cells expressing human EP2, cAMP TR-FRET; cells stimulated with saturating PGE2. P43116. 260,000 tested, 0.52% active. AID 1422. inhibition, % at 25 µM;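 active means percent inhibition above 40 after rounding to a whole number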;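 further: rat C6 glioma host cells with rolipram phosphodiesterase inhibitor present; the protocol text gives 20 µM as final concentration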
CHT act confirm = human CHT activation, confirmatory screen | 2,500 tested, 91% active | activation, % at 10 µM | CHT-expressing cells, membrane potential dye fluorescence (FDSS); % of choline EC20–EC90 response window; HEK293 expressing CHT LV-AA mutant; choline added at its EC20 | shares compounds with CHT PAM;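 active means primary screen active, with duplicate mean activation above negative control mean plus 3 SD, cut at about 11% in these data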
HEK293 MP dye = CHT activator counter-screen hit in parental HEK293 cells; shares compounds with CHT PAM; ratio readout change at 10 µM, hits read low; AID 623908; 2,500 tested, 62% active; membrane potential dye fluorescence (FDSS); measured after EC20 choline addition;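 active means duplicate-averaged ratio beyond 3 SD from buffer wells, up or down, though filed actives are nearly all decreases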
The depositor's hits bear a star; i = inactive; x = no result shown; ! = a repeat was not active.

SMILES	CHT PAM	EP2 modulator	CHT block	EP2 antag	CHT act confirm	HEK293 MP dye
O=C1CN(C(=O)c2c(F)cccc2F)C(c2ccccc2)c2cc(Br)ccc2N1 (stereo unspecified)	i	x	i	x	14*	i
CCN1/C(=C/c2ccc3cccc(C)c3[n+]2CC)Sc2ccccc21	i	-69	i	63*!	12*	i
CC1=NN(c2ccc(Cl)cc2)C(=O)/C1=C\c1cccn1-c1ccc(S(N)(=O)=O)cc1	i	-13	i	28	x	x
COc1ccc(C(=O)Nc2ccncc2)c(OC)c1	6.6*	1	i	8	21*	-56*
CN1CCCC1=Nc1c2c(nc3ccccc13)N(C)CC2	8.9*	20	i	11	61*	-57*
Cn1c(N2CCC(C(=O)Nc3cccc(F)c3)CC2)nc2ccccc21	x	-85	x	x	x	x
OC(CN1CCC2(CC1)CC(O)c1cc(F)ccc1O2)c1ccccc1 (stereo unspecified)	x	-38	x	6	x	x
CSc1nc(SCC(=O)NCC2CCCO2)c2c3c(sc2n1)CN(C)CC3 (stereo unspecified)	6.5*	3	i	10	36*	-50*
CN1CCN(c2nc3c(c(=O)[nH]c(=O)n3C)n2CCCSc2ncccn2)CC1	7.7*	22	i	3	46*	-54*
CCC1(C)Cc2c(sc3nnn(CC(=O)Nc4ccccc4C)c(=O)c23)CO1 (stereo unspecified)	i	15	i	10	x	x
COc1cccc(N2CCN(C(=O)c3ccc(CS(=O)c4ccc(Cl)cc4)o3)CC2)c1 (stereo unspecified)	i	x	i	x	21*	i
COc1ccc(C2(C(F)(F)F)NC(=O)N(C)C(=O)N2C)cc1 (stereo unspecified)	i	19	i	4	x	x
Cc1cccc(OCC(=O)Nc2ccccc2N2CCN(C)CC2)c1	11*	x	i	x	36*	i
CCCCn1c(N)c(N(CC(C)C)C(=O)CSCC(=O)Nc2ccc(OC)cc2)c(=O)[nH]c1=O	i	x	i	x	4	i
Clc1ccc(CSc2nncn2-c2ccc3c(c2)OCCO3)cc1	13*	-64	i	7	5	i
O=C(c1cccs1)N1CCC(Cn2nc(-c3ccccc3)ccc2=O)CC1	x	7	x	x	x	x
O=C(COC(=O)c1cc([N+](=O)[O-])ccc1N1CCOCC1)Nc1ccc(Cl)cn1	6.8*	x	i	x	20*	i
C=CCn1c(N2CCC(C(=O)Nc3ccc(OC)nc3)CC2)nc2ccccc21	x	-41	x	x	x	x
COCCn1c(CN2CCN(c3ccccc3)CC2)nc2c1c(=O)n(C)c(=O)n2C	i	x	i	9	x	x
C#CCOc1ccc(CN2CCC(O)(c3ccccc3OC)CC2)cc1OC	x	-28	x	5	x	x
O=C1N(Cc2cccc(Cl)c2)C[C@@H]2C[C@@H](c3cccn3-c3ccccn3)N3CCC[C@@]123	7.1*	-10	i	10	53*	i
CCc1cc(Br)ccc1NC(=S)NCCc1ccccc1	i	x	i	x	12*	i
COC(=O)C1CN(C(=O)C(C)Oc2ccc(C(C)C)cc2)c2ccccc2O1 (stereo unspecified)	i	x	i	x	18*	i
O=C1CN(C(=O)c2ccccc2[N+](=O)[O-])C(c2ccccc2)c2cc(Br)ccc2N1 (stereo unspecified)	6.7*	x	i	x	24*	i
O=c1c2ccccc2nc2n1C(CSCc1ccc(Cl)cc1)CS2 (stereo unspecified)	8.2*	18	i	11	11*	i
SMILES	CHT PAM	EP2 modulator	CHT block	EP2 antag	CHT act confirm	HEK293 MP dye
Cc1ccc(S(=O)(=O)CCC(=O)OCC(=O)c2cc(C)ccc2C)cc1	i	x	i	x	x	x
Cc1cc(C)c(S(=O)(=O)c2ccccc2C)c(SCC(C)C)n1	i	48	i	18	x	x
CCOC(=O)c1c(NC(=S)Nc2ccccc2)sc2c1CCN(CCc1ccccc1)C2	i	-10	i	x	x	x
CC(NCc1cc(Br)ccc1OCC(=O)NCc1ccccc1)c1ccccc1 (stereo unspecified)	i	8	i	2	-2	i
CCC(C)(C)n1nnnc1C(C(C)C)N1CCN(C)CC1 (stereo unspecified)	i	1	i	5	x	x
Cc1cc(N)nc(C)c1C#N	i	21	i	8	x	x
CCOC(=O)C1=C(c2ccccc2)NC(=O)NC1c1ccc(O)c(OCC)c1 (stereo unspecified)	i	34	i	5	x	x
CC(=O)N(Cc1cccs1)Cc1cc2cc(C)cc(C)c2[nH]c1=O	x	-2	x	12	x	x
CC(C)(C)n1nnnc1CN1CCN(c2cccc(C(F)(F)F)c2)CC1	x	-34	x	7	x	x
COc1ccc(-c2cn3c(n2)CCC3)cc1	7.4*	5	i	7	51*	-47*
CCOC(=O)C(NC(=O)CC)(Nc1sc2c(c1C(=O)OC)CCN(C)C2)C(F)(F)F (stereo unspecified)	7.5*	12	i	5	26*	-49*
CCNC(=S)N(Cc1cccnc1)Cc1cc2cc(OC)c(OC)cc2[nH]c1=O	x	-26	x	12	x	x
CC(C)N(C(=O)Cn1nc(-c2ccncc2)oc1=O)C(C)C	x	-44	x	2	x	x
CC1CCCC(C)N1C(=O)CSc1nnc(-c2ccccc2)o1 (stereo unspecified)	x	-2	x	8	x	x
CCOC(=O)Cc1[nH]nc2c1C(c1ccc(Cl)cc1)C(C#N)=C(N)O2 (stereo unspecified)	x	-36	x	5	x	x
CC1CCCN(c2ccc([N+](=O)[O-])cc2C(=O)c2ccccc2)C1 (stereo unspecified)	7.6*	53	i	6	27*	i
O=C(C1CCC1)N1CCC[C@H](Cn2nc(-c3cccs3)ccc2=O)C1	x	-43	x	6	x	x
CCOC(=O)c1cnc2c(C(F)(F)F)cccc2c1NCCCN1CCOCC1	i	x	i	x	43*	-67*
CN1C(=O)C(O)(C2COC(C)(C)CC2=O)c2cc(Br)ccc21 (stereo unspecified)	6.8*	11	i	11	8	i
COc1ccc(-c2csc(N(CC3CCCO3)C(=O)c3ccc(C)cc3)n2)cc1 (stereo unspecified)	i	35	i	5	x	x
CCN(CC)CCCN(Cc1cc2c(C)ccc(C)c2[nH]c1=O)C(=O)Nc1ccccc1	x	-84	x	15	x	x
CCn1c(/C=N/Nc2ccc(C(=O)O)cc2)nc2ccccc21	6.3*	29	i	5	44*	-35*
Cc1ccc2[nH]c3nc(SCC(=O)N4C(C)CCCC4C)nnc3c2c1 (stereo unspecified)	x	-15	x	5	x	x
CN(Cn1nc2c3ccccc3ncn2c1=O)C1CCCCC1	x	-24	x	x	x	x
COc1ccc(N2CCN(c3oc(COc4ccccc4)nc3C#N)CC2)cc1	i	-17	i	26	35*	i
O=C(Nc1ccccc1)c1ccc[n+](Cc2ccc([N+](=O)[O-])cc2)c1	i	0	i	9	42*	-32*
